Assay outcomes: PubChem BioAssay, several laboratories
PLCb3 inh: human PLC-beta3 inhibitors, primary screen, biochemical, fluorescence. 1-phosphatidylinositol 4,5-bisphosphate phosphodiesterase beta-3 (Homo sapiens), Q01970. Purified PLC-beta3, fluorogenic substrate. inhibition, % at 12.2 µM. actives 0.18% (n = 370,000); in the data active = inhibition above about 11%
ADAM17 inh: ADAM17 inhibitors, primary screen, biochemical, QFRET. AID 720648, 2013. recombinant ADAM17, EDANS/DABCYL FRET peptide cleavage. inhibition, % at 6.95 µM. actives 0.83% (n = 370,000). Disintegrin and metalloproteinase domain-containing protein 17 (Homo sapiens), P78536;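 active = inhibition above the mean of compounds lying between control limits plus 3 SD, set per campaign, cut at about 8.5% in these data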
Rce1 inh: yeast Rce1p protease inhibitors, primary screen, biochemical, fluorescence, cell-free homogeneous; CAAX prenyl protease 2 (Saccharomyces cerevisiae (strain ATCC 204508 / S288c)), Q03530; yeast membranes, quenched prenylated peptide cleavage fluorescence; calls only; actives 0.27% (n = 290,000);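 active = fall in fluorescence gain of 50% or more versus controls, with final raw signal at or below 3038400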
Target sequence (Q03530 whole entry, looked up): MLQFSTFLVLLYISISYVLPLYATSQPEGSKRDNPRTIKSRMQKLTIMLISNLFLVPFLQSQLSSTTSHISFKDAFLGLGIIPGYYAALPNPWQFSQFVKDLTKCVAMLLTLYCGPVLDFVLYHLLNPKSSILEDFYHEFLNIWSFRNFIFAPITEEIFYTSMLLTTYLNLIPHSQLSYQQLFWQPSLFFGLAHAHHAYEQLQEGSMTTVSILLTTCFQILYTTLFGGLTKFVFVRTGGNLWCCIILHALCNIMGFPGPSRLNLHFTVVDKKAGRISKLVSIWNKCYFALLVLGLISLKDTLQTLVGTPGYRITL
ADAM10 inh: human ADAM10 inhibitors, primary screen, biochemical, QFRET, HTS | Disintegrin and metalloproteinase domain-containing protein 10 (Homo sapiens), O14672 | recombinant ADAM10, EDANS/DABCYL FRET peptide cleavage, 3 h | actives 0.62% (n = 370,000) | inhibition, % at 7 µM;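 active = inhibition above a per-campaign cutoff equal to the mean of compounds falling between control-based bounds plus 3 SD, cut at about 20% in these data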
PLC-gamma1 inh: PLC-gamma1 enzyme inhibitors, primary screen, biochemical, fluorescence, purified enzyme. 1-phosphatidylinositol 4,5-bisphosphate phosphodiesterase gamma-1 (Homo sapiens), P19174. fluorogenic substrate. inhibition, % at 12.2 µM. actives 0.84% (n = 370,000); in the data active = inhibition above about 9.5%
ADAM10 confirm: human ADAM10 inhibitors, confirmation, biochemical, QFRET, triplicate; shares compounds with ADAM10 inh; ADAM10 QFRET peptide cleavage, EDANS fluorescence; inhibition, % at 6.95 µM; actives 1% (n = 2,100);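 active = inhibition above about 20% chosen separately for each screening run, limit read from the data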
ADAM17 counter: ADAM17 inhibitors, counter-screen for ADAM10 exosite inhibitor project, biochemical, QFRET, high throughput | inhibition, % at 6.95 µM | actives 0.5% (n = 2,100) | shares compounds with ADAM10 inh | ADAM17 QFRET peptide cleavage, EDANS fluorescence;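 active = mean triplicate inhibition above the solvent-only control wells' mean plus 3 SD, cut at about 12% in these data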
ADAM10 counter: ADAM10 inhibitors, counter-screen for ADAM17 exosite inhibitor project, biochemical, FRET, human ADAM10; actives 47% (n = 2,900); shares compounds with ADAM17 inh; AID 743256, 2014; inhibition, % at 6.95 µM; recombinant ADAM10, EDANS/DABCYL FRET peptide cleavage, 3 h;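 active = mean inhibition over the triplicate runs exceeds the activity threshold set in the earlier primary screen, cut at about 20% in these data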
ADAM17 confirm: ADAM17 inhibitors, hit retest, confirmation, biochemical, QFRET peptide cleavage | shares compounds with ADAM17 inh | inhibition, % at 6.95 µM | recombinant ADAM17, EDANS/DABCYL QFRET peptide cleavage | actives 65% (n = 2,900);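 active = mean inhibition across replicates above the hit cutoff set in the primary screen, cut at about 8.5% in these data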
A number is an active result; 0 = inactive; - = no result shown. Most compounds without a hit are left out; they make up all but 2.1% or so of the library.

SMILES	PLCb3 inh	ADAM17 inh	Rce1 inh	ADAM10 inh	PLC-gamma1 inh	ADAM10 confirm	ADAM17 counter	ADAM10 counter	ADAM17 confirm
O=C(CSc1ccc(Cl)cc1)N1CCN(c2c(Cl)cccc2[N+](=O)[O-])CC1	0	0	0	0	0	-	-	-	-
CCOC(=O)C1=CCC(c2ccccc2)N(S(=O)(=O)c2ccccc2)C1 (configuration not stated)	0	15.1	-	21.8	0	0	0	0	0
CN1CCS/C1=C\C=C1/SC(=S)N(CC(=O)O)C1=O	0	10	-	25	0	0	0	0	11
O=C(Nc1ccc(Nc2ccccc2)cc1)c1c(F)c(F)c(F)c(F)c1F	0	14	0	20	0	0	0	30	14
CCCCC[C@@H]1[C@H]2[C@H]3C(=O)N(c4ccccc4)C(=O)[C@H]3CC(=O)[C@H]2[C@H](c2ccccc2)N1S(=O)(=O)c1ccc(C)cc1	0	0	-	0	0	-	-	-	-
Cc1[nH]nc2c1C(c1ccc3c(c1)OCO3)N(Cc1ccccc1)C2=O (configuration not stated)	0	0	-	0	0	-	-	-	-
CCNC(=O)C1(C)CCN(C(=O)c2ccc(-c3ccccc3)cc2)C1 (configuration not stated)	0	0	-	0	0	-	-	-	-
CN(CC(=O)Nc1ccc(F)cc1)C(=O)Cn1cnc2ccc([N+](=O)[O-])cc2c1=O	0	0	-	0	0	-	-	-	-
O=C(Nc1cc(Oc2ccccc2)cc([N+](=O)[O-])c1)C12CC3CC(C1)CC(n1cnc(Cl)n1)(C3)C2	0	9.7	0	22	0	0	0	28	11
CCC(C)C(NS(=O)(=O)c1ccc(C)cc1)C(=O)N1CCOCCOCCOCC1 (configuration not stated)	0	0	0	0	0	-	-	-	-
O=[N+]([O-])c1ccc(Nc2ccccc2)nc1	0	0	0	0	0	-	-	-	-
COCCNC(=O)CCc1nnc(C2(c3ccc(Cl)cc3)CCC2)o1	0	0	0	0	0	-	-	-	-
O=C(O)c1nn(CCOc2cccc(Br)c2)c(=O)c2ccccc12	0	11.0	0	21.2	0	0	0	0	0
CC(C)(C)C1CCc2nc(NC(=O)Cc3cn4ccsc4n3)sc2C1 (configuration not stated)	0	20	0	23	0	0	0	21	9.7
Fc1cccc(Cn2ccc3ccc(-c4ccc5ccn(Cc6ccccc6)c5c4)cc32)c1	0	0	-	0	0	-	-	-	-
O=C(Cc1cccc2ccccc12)Nc1ccccc1C(=O)O	0	0	0	0	0	-	-	-	-
O=C(OCCN1CCN(C2CN(Cc3cn(Cc4ccccc4C(F)(F)F)nn3)S(=O)(=O)C2)CC1)c1cc2ccccc2o1 (configuration not stated)	0	0	-	0	0	-	-	-	-
Cc1ccc(C2CC2C(=O)NNC(=S)Nc2cccc(Cl)c2)cc1 (configuration not stated)	0	22	0	39	0	0	0	24	11
Cc1ccc(C)c(C(=O)COC(=O)CCCC(=O)Nc2cc(C(F)(F)F)ccc2Cl)c1	0	9.8	0	19.9	0	0	0	25.3	10.8
CC(=O)C(=Cc1ccc(C(=O)O)cc1)C(C)=O	0	0	0	0	0	-	-	-	-
COc1ccc(CCN2CC(C(=O)NCCc3ccccc3)CC2=O)cc1OC (configuration not stated)	0	0	0	0	0	-	-	-	-
Cc1ccc(C(=O)N/N=C(\CC(C)C)c2ccccc2)cc1	0	0	0	0	0	-	-	-	-
O=C1NC(Cc2ccc(O)cc2)c2nc3ccc(Br)cc3c(=O)n2-c2cc3ccccc3cc21 (configuration not stated)	0	0	-	0	0	-	-	-	-
CCN(CC)S(=O)(=O)c1ccc(C(=O)Nc2cc3oc4ccccc4c3cc2OC)cc1	0	0	0	0	0	-	-	-	-
COc1ccc(NC(=S)Nc2nc(CC(=O)Nc3ccccc3OC)cs2)cc1	0	9.3	0	24	0	0	0	0	14
SMILES	PLCb3 inh	ADAM17 inh	Rce1 inh	ADAM10 inh	PLC-gamma1 inh	ADAM10 confirm	ADAM17 counter	ADAM10 counter	ADAM17 confirm
COc1ccc(CNc2nc3ccccc3n2C)c(O)c1	0	0	0	0	0	-	-	-	-
CCOc1cc(/C=N/O)cc(Br)c1OCc1ccc(Cl)cc1	0	8.9	0	25.1	0	0	0	52.1	21.3
CCOC(=O)C1=C(C)N(Cc2ccccc2)C(=O)NC1c1ccccc1OS(=O)(=O)c1ccccc1[N+](=O)[O-] (configuration not stated)	0	9.8	0	21.3	0	0	0	49.2	20.7
CCN1Cc2nnn(Cc3ccccc3)c2-c2cc(N3CCCC3)ccc2S1(=O)=O	0	0	-	0	0	-	-	-	-
O=c1[nH]c(=S)[nH]c2c1C(c1cccc(C(F)(F)F)c1)OC(CCc1ccccc1)C2 (configuration not stated)	0	14.4	-	26.7	0	0	0	29.7	16.4
Cc1ccc(C(C(=O)NC2CCCCC2)N(Cc2ccccc2)C(=O)Cc2c[nH]c3ccccc23)o1 (configuration not stated)	0	15	0	20	0	0	0	0	12
CCOc1cc(C(c2c(C)[nH][nH]c2=O)c2c(C)[nH][nH]c2=O)ccc1OC(=O)c1cccc([N+](=O)[O-])c1	0	23.5	0	27.3	0	0	0	0	0
Cc1ccc(S(=O)(=O)N2CC3(O)CN(C(=O)OC(C)C)N(C(=O)OC(C)C)CC3(OC(=O)Nc3cccs3)C2)cc1 (configuration not stated)	0	9.4	-	0	0	-	-	31.4	13.1
Cc1cc(C)c(C)c(OC(=O)c2sc(Cl)nc2C)c1	0	0	0	0	0	-	-	-	-
Cc1ccc(NC(=O)c2cc3c(=O)oc4ccc(C)cc4c3s2)nc1	-	-	0	-	-	-	-	-	-
